Assay outcomes (PubChem BioAssay)
PLAP activator = human PLAP activation. activation fold at 20 µM. hit rate 1.2% among 96,000. purified PLAP enzyme, luminescent substrate read-out; stronger effect = higher value; in the data active means activation fold above about 2
hDAT+cocaine = modulates human dopamine transporter uptake under cocaine | Q01959 | LLC-PK1 hDAT cells, [14C]-dopamine uptake with cocaine IC80; actives deviate in either direction | B-score at 10 µM | hit rate 1.3% among 110,000 | AID 449768;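 active means Z score or B-score, a plate-position-corrected score, falls beyond the plate's 99.7% confidence bounds, in either direction; inactive means both scores lie inside the 99.7% bounds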;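 further: scored against the spread of the other compound wells on the same plate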
PostGolgi ctrl = growth of the yeast control strain, post-Golgi counter-screen. efflux-deficient yeast background strain, growth absorbance A615, 16 h. hit rate 5% among 98,000. inhibition, % at 10 µM
Cav32 inh = inhibitors of human Cav3.2 T-type calcium channel; O95180; Cav3.2-expressing cells, Fluo-4 calcium fluorescence FDSS; stronger effect = lower value; B-score at 10 µM; hit rate 4% among 100,000;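 active means single-dose well whose peak fluorescence ratio is a statistical outlier from its plate by either plate-standardised score or position-corrected B-score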
PostGolgi yeast = growth inhibition of a yeast mutant, post-Golgi transport screen. post-Golgi transport phenotypic cell assay. inhibition, % at 10 µM. hit rate 0.9% among 98,000. AID 739;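 further: yeast cells grown in 1536-well plates; yeast grown about 18 h at 30C before absorbance read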
* = called active by the depositor. The list is not random: actives were taken first. Their share in the collection is about 9.6%. Unless noted, no stated cut-off is given here; in the data, active means inhibition above about 30%; inactive means the rest.

How did CCOC(=O)c1c(NC(=O)c2ccc(Cl)s2)sc(C)c1C do in these assays?
PLAP activator: 1.1; hDAT+cocaine: -0.0735; Cav32 inh: -0.0221

How did CCC(CO)NC(=O)c1cccc(S(=O)(=O)N2c3ccccc3CC2C)c1 (stereo not given) do in these assays?
PLAP activator: 1.5; hDAT+cocaine: 0.517; PostGolgi ctrl: 8.7; Cav32 inh: -1.22; PostGolgi yeast: 0.8

What do the screens show for `COC(=O)c1cc2ccsc2n1CC(=O)N(C)C1CCCCC1`?
PLAP activator: 1; PostGolgi ctrl: 8.2; PostGolgi yeast: -4.2

What do the screens show for `COc1cc(/C=N/NC(=O)CCc2c(C)n[nH]c2C)ccc1O`?
PLAP activator: 1; hDAT+cocaine: -9.44*; PostGolgi ctrl: 5.0; Cav32 inh: -0.656; PostGolgi yeast: -1.1

How did Cc1cccc(NC(=O)CNc2cc(C)ccc2C)c1 do in these assays?
PLAP activator: 1.1; hDAT+cocaine: 0.236; PostGolgi ctrl: 11.5; Cav32 inh: -5.76*; PostGolgi yeast: 18.0

Results for O=S1(=O)CCC(N=Cc2cc(Br)ccc2O)C1 (stereo not given) ?
PLAP activator: 1; hDAT+cocaine: -0.654; PostGolgi ctrl: 4.6; Cav32 inh: -11.5*; PostGolgi yeast: -13.3

What do the screens show for `Cn1c(=O)c2c(nc(-n3ccnc3)n2Cc2ccccc2)n(C)c1=O`?
PLAP activator: 1.2; hDAT+cocaine: 0.967; PostGolgi ctrl: 0.3; Cav32 inh: 1.23; PostGolgi yeast: -3.4

How did CC1(C(=O)CSc2n[nH]c(-c3ccccc3Cl)n2)CCC(=O)O1 (stereo not given) do in these assays?
PLAP activator: 1.3; hDAT+cocaine: -1.62; PostGolgi ctrl: -5.2; Cav32 inh: -0.321; PostGolgi yeast: -3.8

What do the screens show for `Cc1cc(C)nc(SCNC(=O)c2ccc(F)cc2)n1`?
PLAP activator: 1.1; hDAT+cocaine: 0.217; PostGolgi ctrl: 13.2; Cav32 inh: 0.742; PostGolgi yeast: 31.6*

What do the screens show for `O=C(c1ccc(Br)cc1)c1cc([N+](=O)[O-])ccc1N1CCCCC1`?
PLAP activator: 1; hDAT+cocaine: -1.16; PostGolgi ctrl: 15.4; Cav32 inh: -3.63*; PostGolgi yeast: 1.8

Results for COc1cccc(N(CC(=O)NCCSc2ccccc2)S(C)(=O)=O)c1 ?
PLAP activator: 0.9; hDAT+cocaine: 0.615; PostGolgi ctrl: -6.0; Cav32 inh: 0.276; PostGolgi yeast: 2.1

What do the screens show for `O=C(Cn1nnc(-c2ccc(S(=O)(=O)N3CCCC3)cc2)n1)NCC1CCCO1` (stereo not given)?
PLAP activator: 1; hDAT+cocaine: -0.524; PostGolgi ctrl: -2.1; Cav32 inh: 0.868; PostGolgi yeast: 33.8*

What do the screens show for `O=C(NC1CCCC1)c1nc2c(nnn2Cc2ccccc2Cl)c(=O)[nH]1`?
PLAP activator: 1.7; hDAT+cocaine: 0.206; PostGolgi ctrl: 1.0; Cav32 inh: -3.42*; PostGolgi yeast: -7.0

What do the screens show for `Cc1nnc2sc(-c3csc4c3CCCC4)nn12`?
PLAP activator: 0.9; hDAT+cocaine: 3.36*; PostGolgi ctrl: 10.1; Cav32 inh: -2.35; PostGolgi yeast: 10.8

What do the screens show for `O=S(=O)(c1ccc(Cl)cc1)N1CCCC1c1nc2ccccc2s1` (stereo not given)?
PLAP activator: 0.9; hDAT+cocaine: -0.583; PostGolgi ctrl: 19.4; Cav32 inh: -4.51*; PostGolgi yeast: 0.2

Results for O=C(C1Cc2ccccc2CN1S(=O)(=O)c1cccs1)N1CCCCC1 (stereo not given) ?
PLAP activator: 1.1; hDAT+cocaine: 0.585; PostGolgi ctrl: 7.4; Cav32 inh: 0.212; PostGolgi yeast: 7.6

What do the screens show for `Cc1cc(/C=N/NC(=O)c2cccc([N+](=O)[O-])c2)c(C)n1-c1ccc(Cl)cc1Cl`?
PLAP activator: 0.9; hDAT+cocaine: 1.18; PostGolgi ctrl: 14.3; Cav32 inh: -6.42*; PostGolgi yeast: 33.6*

How did Cc1ccc(C(=O)NCCNc2ccc(Cl)cc2[N+](=O)[O-])o1 do in these assays?
PLAP activator: 1; hDAT+cocaine: -0.187; PostGolgi ctrl: 31.3*; Cav32 inh: -1.13; PostGolgi yeast: 2.1

Results for COCCn1c(SCC(=O)Nc2cccc(C)c2)nnc1C(C)C ?
PLAP activator: 0.8; hDAT+cocaine: 1.25; PostGolgi ctrl: -1.3; Cav32 inh: 0.752; PostGolgi yeast: 0.5

How did OCCOCCNc1ncnc2sc(-c3ccccc3)cc12 do in these assays?
PLAP activator: 2.2*; hDAT+cocaine: -0.135; PostGolgi ctrl: 16.9; Cav32 inh: 1.87; PostGolgi yeast: 4.7

What do the screens show for `Cc1ccc(S(=O)(=O)Nc2nc(C)c(NC(=O)OCCCl)s2)cc1`?
PLAP activator: 1.5; PostGolgi ctrl: 15.2; PostGolgi yeast: 15.1
